Measurements reported in PubChem BioAssay AID778 (Sanford-Burnham Center for Chemical Genomics, 2007).
Out of some 96,000 compounds screened, about 20,000 (21%) were called active.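 The calls were made as follows: active = CYP2C19 inhibition above a set limit at 5 µM in the primary screen (cut at about 50% in these data); inactive = the rest.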 Only a sample is shown.

Target: Cytochrome P450 2C19 (Homo sapiens) (UniProt P33261)
Test: blockers of cytochrome P450 2C19 activity – biochemical, luminescence, ADME assay, primary screen (AID 778);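 also: plate controls were negative control wells for no effect and 2.5 mM tranylcypromine positive control for full effect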
Conditions: CYP2C19 Supersomes, luciferin-H EGE luminescence, 30 min; at 5 µM; stronger effect = higher value

Chain of Cytochrome P450 2C19 (Homo sapiens) (P33261 whole entry, looked up): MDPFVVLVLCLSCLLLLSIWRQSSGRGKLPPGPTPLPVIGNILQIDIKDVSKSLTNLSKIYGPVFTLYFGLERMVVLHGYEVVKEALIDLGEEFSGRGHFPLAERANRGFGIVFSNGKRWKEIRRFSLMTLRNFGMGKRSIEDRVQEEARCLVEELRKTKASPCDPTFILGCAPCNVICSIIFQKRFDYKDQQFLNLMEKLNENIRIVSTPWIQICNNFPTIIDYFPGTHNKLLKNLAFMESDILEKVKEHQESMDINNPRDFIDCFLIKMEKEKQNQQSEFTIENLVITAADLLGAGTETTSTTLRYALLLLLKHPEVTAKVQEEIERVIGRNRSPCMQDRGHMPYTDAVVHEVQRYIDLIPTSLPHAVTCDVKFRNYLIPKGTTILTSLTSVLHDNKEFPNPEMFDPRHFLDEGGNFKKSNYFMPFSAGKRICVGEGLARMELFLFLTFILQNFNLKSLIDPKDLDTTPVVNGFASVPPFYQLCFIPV

inhibition, active:
COc1ccc(Cl)cc1NC(=O)C1CC(=O)N(c2ccc(F)cc2)C1 (configuration not stated) 74.3%, COCn1c(COc2ccccc2)nc2ccccc21 51.4%, CCOC(=O)c1c(C)[nH]c(C(=O)COc2ccc3c(c2)OCO3)c1C 78.4%, O=C(CSc1nc2ccccc2o1)N1CCN(c2ccccc2)CC1 55.6%, O=C(CN1CCN(c2ccc(Cl)cc2)CC1)N1CCCC1 62.9%, CCCCn1nnnc1NCc1cc(OC)c(OC)c(OC)c1 79.8%, C=CCn1c(N)c(S(=O)(=O)c2cccs2)c2nc3ccccc3nc21 80.5%, CCOC(=O)C1CCN(C(=O)Nc2ccc(Cl)cc2)CC1 63.1%, Cc1cc([N+](=O)[O-])c(-c2ccc(/C=N/n3cnnc3)o2)cc1Cl 63.7%, N=c1n(Cc2ccc(Cl)cc2)c2ccccc2n1CC(O)c1ccco1 (configuration not stated) 83.1%, CC(C)c1ccc(N2CC(C(=O)Nc3nccs3)CC2=O)cc1 (configuration not stated) 59.1%, Cc1ccc(-c2csc(N(Cc3ccco3)C(=O)c3cccs3)n2)cc1 68.5%, CCOC(=O)c1ccc(COC(=O)c2cc(=O)[nH]c3ccccc23)o1 69.5%, CC(Sc1nc2ccccc2c(=O)n1Cc1ccco1)C(=O)c1ccccc1 (configuration not stated) 74.1%, CCC(C(=O)NCc1ccc(OC)cc1)n1nc(C)n2c(cc3occc32)c1=O (configuration not stated) 58.8%, CCOc1ccc(OCC)c(-c2c(=O)n(OCc3ccc(Cl)cc3)c3ccccc3[n+]2[O-])c1 76.2%, CCn1c(COc2ccc(OC)cc2)nnc1SCC(=O)Nc1cc(OC)ccc1OC 65.9%, CCOC(=O)CSc1nc2c(c(=O)n(C)c(=O)n2C)n1Cc1ccccc1F 63.1%, COc1ccc(F)cc1S(=O)(=O)Nc1ccc2c(c1)OCO2 69.4%, Cc1nc(CNS(=O)(=O)c2ccc(Oc3ccccc3)cc2)cs1 73.1%, O=C(COc1ccc2c3c(c(=O)oc2c1)CCC3)NC1CCCCC1 54.4%

inhibition, inactive:
COc1cc2c(cc1OC)C(C(=O)NCc1ccco1)C1c3ccccc3CCN1C2=O (configuration not stated) 10.7%, Cn1ncc2c(Nc3cccc4ccccc34)ncnc21 12.9%, CSc1nc2nc3c(c(=O)n2[nH]1)CCC3 4.1%, CCn1c2ccccc2c2cc(NC(=S)N3CCOCC3)ccc21 11.1%, O=C(Oc1cccnc1)c1cc2ccccc2oc1=O -9.9%, COc1ccc(-c2[nH]nc(-c3ccccc3)c2-c2nc3ccccc3[nH]2)cc1 11.3%, CC(Nc1nc(N2CCCC2)nc2ccccc12)c1ccccc1 (configuration not stated) 15.5%, CN(c1nc2ccccc2n2c(-c3ccco3)nnc12)S(=O)(=O)c1ccccc1 1.3%, COC(=O)Cc1cc(=O)oc2c(C)c(O)ccc12 17.9%, COCCn1c(=S)[nH]c2cc(C(=O)NCCc3ccc(OC)c(OC)c3)ccc2c1=O 17.7%, Cc1ccc(S(=O)(=O)N/N=C\c2cc3c(cc2[N+](=O)[O-])OCO3)cc1 -11%, Cc1cccn2c(=O)c(/C=C3\SC(=S)N(CC(C)C)C3=O)c(NCCCOC(C)C)nc12 14.7%, CCc1nc(C)cn1S(=O)(=O)c1cc(OC)c(C)cc1C 45.7%, Cc1cc(C)cc(OCC(=O)NNC(=O)c2cc3ccccc3oc2=O)c1 5.4%, Cc1ccccc1-n1c(C)cc(/C=N/NC(=O)c2ccc(CN3CCOCC3)cc2)c1C 24.3%, CCOCCN(C=O)c1cccc(OC)c1 26.6%, COc1cccc(-c2cnc(OC(C)(C)C)nc2OC(C)(C)C)c1 9.2%, O=C(Cn1nnc(-c2ccc3c(c2)OCO3)n1)NCc1ccco1 0.8%, Cc1noc(C)c1COC(=O)Cn1c(C)nc2ccccc21 17.3%, CC(C)C[C@H](NC(=O)NCCc1ccc(Cl)cc1)C(=O)O 2.7%, C=CCn1c(=N)n(CC(O)COc2ccc(OC)cc2)c2ccccc21 (configuration not stated) 12.4%, Cc1ccc(-c2nn(-c3ccccc3)cc2CN(Cc2ccccc2)C(=O)CCC(=O)O)o1 23.4%, Cn1c(=O)c2c(SCC(=O)N3CCOCC3)nc(C3CC3)nc2n(C)c1=O 8.8%, CCCCOC(=O)Nc1sc2nc(C)cc(C)c2c1-n1cccc1 9.4%, CN(C)/C=C1\C=C(c2ccccc2)OC1=O -5.7%, CS(=O)(=O)c1ccc2nc(NC(=O)C3C4C=CC(C4)C3C(=O)O)sc2c1 (configuration not stated) 0.7%, Cc1ccsc1/C=C1\SC(N2CCOCC2)=NC1=O 29%, Cc1ccc(-n2ncc3c(N4CCN(c5ccc(F)cc5)CC4)ncnc32)c(C)c1 -22.2%, CCOC(=O)C1CCN(C(=O)C2CCN(S(=O)(=O)CC)CC2)CC1 -18.2%, CCOc1ccc(C(=O)NCCCN2CCCC2=O)cc1 15.8%, CCCCSc1nnc(-c2ccc(C)cc2)o1 49.4%, COc1ccc(-c2nc3n(c2Br)CCC3)cc1 32.9%, COc1ccc(C(C(O)C(=O)c2c[nH]c3ccccc23)N2CCN(c3ccccc3)CC2)cc1 (configuration not stated) 28.5%, CC(C)CCNC(=O)C1CCCN(S(=O)(=O)c2ccc(F)cc2)C1 (configuration not stated) 7.6%, Cc1ccc(S(=O)(=O)Nc2nc3ccccc3nc2N2CCc3ccccc3C2)cc1 40.6%, CCOC(=O)c1sc(NC(=O)c2cc(S(=O)(=O)N3CCOCC3)ccc2C)nc1C 35.4%, Fc1ccc(OCc2nn3c(Cn4nnc5ccccc54)nnc3s2)cc1 26.6%, O=C(NCc1cn2ccsc2n1)Nc1ccc(Cl)cc1 29.8%, CCOc1ccc(NC(=O)CC2NCCNC2=O)cc1 (configuration not stated) 1.1%, COc1ccc(-c2[nH]nc3c2C(c2ccncc2)C(C#N)=C(N)O3)cc1 (configuration not stated) -1.2%, CCCCSc1nnc(-c2ccc(NC(=O)CC)cc2)n1C 21.4%, CCOC(=O)N1CCN(Cc2nc(N)nc(Nc3ccc(C)cc3)n2)CC1 36.2%, COCc1cc(C)nc2sc3c(=O)n(-c4cccc5ccccc45)nnc3c12 24.5%, CCC(C)Sc1nc(C)nc2c1c(=O)n(C)c(=O)n2C (configuration not stated) 32.5%, CSCCC(NS(=O)(=O)c1ccc2c(c1)oc(=O)n2C)C(=O)NC1CCCc2ccccc21 (configuration not stated) 7.6%, COc1ccc(C(=O)N(CCN2CCOCC2)CC(=O)NC2CCCC2)cc1OC -7.2%, Clc1ccc(CSc2nnc(/C=C/c3ccccc3)o2)c(Cl)c1 1.6%, NC(=O)c1ccsc1NC(=O)c1ccco1 38.9%, CCOC(=O)N1CCN(C(=O)c2ccc(S(=O)(=O)c3ccc(C)cc3)c(NC(C)=O)c2)CC1 5.6%, CN1C(=O)c2ccc(NC(=O)c3c(F)c(F)c(F)c(F)c3F)cc2C1=O -11.8%, Cc1cccc(NC(=O)C2CCCN2S(=O)(=O)c2ccc(F)cc2)c1C (configuration not stated) 16.2%, CCOC(=O)c1[nH]c2ccc(OC)cc2c1NC(=O)N1CCOCC1 2.7%, CCCC(C(=O)n1nc(C)cc1C)C(NS(=O)(=O)c1ccc(C)cc1)c1ccccc1 (configuration not stated) 43.5%, COC(=O)N1CN(C(=O)OC)CN(C(=O)OC)C1 -10.2%, COc1ccc(Cc2nnc(SCC(=O)c3cccc([N+](=O)[O-])c3)n2C)cc1 15.5%, Fc1ccccc1/C=C1\CCCC2=C1Nc1ncnn1C2c1ccccc1F (configuration not stated) 45.3%, O=C(Nc1ccccc1)c1ccccc1NC(=O)C(F)(F)F 33.4%, Cc1cc(C)cc(NC(=O)C2CCN(c3nc(C)cc(C)n3)CC2)c1 -2.3%, CCCc1ccc(-c2csc(NC(=O)Cc3cccs3)n2)cc1 28%, Cc1nc(N2CCCC2C(=O)O)c2oc3ccccc3c2n1 (configuration not stated) 2.4%, CCOC(=O)c1sc(=S)n2c1[nH]c(=O)c1ccc(C(=O)OC)cc12 -1.3%, Cc1c(C(=O)Nc2ccccc2Cl)oc2ccc(S(=O)(=O)N3CCC4(CC3)OCCO4)cc12 7.5%, O=C1CC(c2ccccc2)CC(O)=C1C=NCCN1CCOCC1 (configuration not stated) 0.2%, CCOC(=O)c1nc(C)n(-c2ccc(Cl)cc2Cl)n1 16.5%, Cn1sc(NC(=O)c2ccccc2)nc1=O 0.2%, COc1cccc(-n2cc(C(=O)O)c3ccccc3c2=O)c1 1.5%, Cc1cc(C=O)c(C)n1-c1ccc(NC2CCCCC2)c([N+](=O)[O-])c1 -2.5%, CC(C)(C)c1cc(CN2CCN(CCC#N)CC2)cc(C(C)(C)C)c1O -2.1%, O=C(c1ccccc1)c1cc(-c2ccccn2)c(N2CCOCC2)s1 14.1%, CCOCCOC(=O)C1=C(C)N(C)C(=O)NC1c1ccccc1F (configuration not stated) 47.5%, COc1ccc(C(CNC(=O)c2cccnc2SC)N2CCOCC2)cc1 (configuration not stated) 11.3%, CCn1c(COc2ccccc2)nnc1SCC(=O)Nc1ccc2c(c1)OCCO2 18.3%, CCCCC(=O)N/N=C(\C)CC(=O)Nc1cc(Cl)ccc1OC 6.1%, O=C(O)CSCNC(=O)CC12CC3CC(CC(C3)C1)C2 11.3%, COC(=O)c1c(C)c(C)nc(N)c1C#N -7.3%, O=C(Nc1ccccc1)c1cccnc1Nc1ccccc1 2.2%
